According to PubChem BioAssay AID1159580 (chemical genetic matrix, 2015):
Out of some 5,500 compounds screened, about 2,000 (36%) were called active. Inconclusive results (about 18%) are left out. Cut-off read from the data, not from the text of the source: active = normalized growth mostly below about 0.91 (no sharp cut-off); inconclusive = no clear call, values can overlap the other calls; inactive = mostly above about 0.92. Some of the results follow.

Experiment: chemical genetic growth profiling, strain panel (AID 1159580);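 note: tested at 20 µM; growth read once vehicle control cultures reached saturation at 30 °C; 1 = growth at the plate median or of vehicle wells; lower values mean less growth of the strain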
Conditions: S. cerevisiae deletion strains, growth OD
[1] = locus YAL013W, strain DEP1, hits give low values
[2] = locus YAL040C, strain CLN3, hits give low values
[3] = locus YCL061C, strain MRC1 (second series), hits give low values
[4] = locus YDR363W, strain ESC2, hits give low values
[5] = locus YER002W, strain NOP16, hits give low values
[6] = locus YNL153C, strain GIM3, hits give low values
[7] = locus YNL175C, strain NOP13, hits give low values
[8] = locus YNL197C, strain WHI3, hits give low values
[9] = locus YNL224C, strain SQS1, hits give low values
[10] = locus YOR083W, strain WHI5 (second series), hits give low values
[11] = locus YPL241C, strain CIN2, hits give low values

Measured: normalized growth

CN=C(N)NCCC[C@H](N)C(=O)O
inactive: [1] 1.02 | [2] 0.993 | [3] 1.03 | [4] 1.04 | [5] 0.992 | locus YMR263W, strain SAP30, hits give low values 0.99 | [6] 1.02 | [7] 1.01 | [8] 1.01 | [9] 1.01 | [10] 1.01 | [11] 1

COc1cccc2c1[C@@H]1CN(CCCCn3c(=O)[nH]c4c(sc5ncc(-c6ccccc6)nc54)c3=O)C[C@@H]1CO2
active: locus YPL055C, strain LGE1, hits give low values 0.781
inactive: [1] 0.921 | [2] 0.969 | [3] 0.962 | locus YDR150W, strain NUM1, hits give low values 1.01 | [4] 0.963 | [5] 1.01 | locus YNL128W, strain TEP1, hits give low values 1.02 | [6] 0.929 | [7] 1.03 | [8] 1 | [9] 1 | [10] 0.93 | [11] 0.984

Cc1nc(C(F)(F)F)ccc1-c1nnc(SC(=O)c2ccc(Cl)cc2)o1
inactive: locus YDR477W, strain SNF1, hits give low values 0.82 | locus YER133W, strain GLC7, hits give low values 0.792 | locus YFR019W, strain FAB1, hits give low values 0.81 | locus YGR040W, strain KSS1, hits give low values 0.831 | locus YGR052W, strain FMP48, hits give low values 0.638 | locus YGR092W, strain DBF2, hits give low values 0.568 | locus YJL095W, strain BCK1, hits give low values 0.532 | locus YJL157C, strain FAR1, hits give low values 0.764 | locus YJR066W, strain TOR1, hits give low values 0.631 | locus YKL203C, strain TOR2, hits give low values 0.862 | locus YLR403W, strain SFP1, hits give low values 0.818 | locus YOR119C, strain RIO1, hits give low values 0.909 | locus YPL031C, strain PHO85, hits give low values 0.81 | locus YPL153C, strain RAD53, hits give low values 0.837 | locus YPL204W, strain HRR25, hits give low values 0.782
active: locus YAR019C, strain CDC15, hits give low values 0.875 | locus YBL105C, strain PKC1, hits give low values 0.883 | locus YBR135W, strain CKS1, hits give low values 0.884 | locus YBR136W, strain MEC1, hits give low values 0.888 | locus YBR160W, strain CDC28, hits give low values 0.878 | locus YDL017W, strain CDC7, hits give low values 0.882 | locus YDL028C, strain MPS1, hits give low values 0.884 | locus YDL101C, strain DUN1, hits give low values 0.866 | locus YDL108W, strain KIN28, hits give low values 0.882 | locus YDL132W, strain cdc53, hits give low values 0.877 | locus YDL214C, strain PRR2, hits give low values 0.648 | locus YDR052C, strain DBF4, hits give low values 0.886 | locus YDR054C, strain cdc34, hits give low values 0.857 | locus YDR226W, strain ADK1, hits give low values 0.867 | locus YER123W, strain YCK3, hits give low values 0.49 | locus YFL009W, strain cdc4, hits give low values 0.868 | locus YFL029C, strain CAK1, hits give low values 0.872 | locus YFR003C, strain YPI1, hits give low values 0.879 | locus YFR028C, strain CDC14, hits give low values 0.881 | locus YHR030C, strain SLT2, hits give low values 0.358 | locus YHR079C, strain IRE1, hits give low values 0.442 | locus YHR082C, strain KSP1, hits give low values 0.617 | locus YHR205W, strain SCH9, hits give low values 0.348 | locus YIL147C, strain SLN1, hits give low values 0.885 | locus YJL128C, strain PBS2, hits give low values 0.747 | locus YJR016C, strain ILV3, hits give low values 0.87 | locus YJR066W, strain TOR1 (second series), hits give low values 0.393 | locus YKL048C, strain ELM1, hits give low values 0.785 | locus YKL067W, strain YNK1, hits give low values 0.641 | locus YKL101W, strain HSL1, hits give low values 0.639 | locus YKL193C, strain SDS22, hits give low values 0.874 | locus YLR113W, strain HOG1, hits give low values 0.229 | locus YLR133W, strain CKI1, hits give low values 0.684 | locus YML070W, strain DAK1, hits give low values 0.604 | locus YMR001C, strain CDC5, hits give low values 0.875 | locus YMR205C, strain PFK2 (second series), hits give low values 0.682 | locus YMR277W, strain FCP1, hits give low values 0.876 | locus YNL006W, strain LST8, hits give low values 0.888 | locus YNL020C, strain ARK1, hits give low values 0.655 | locus YNL161W, strain CBK1, hits give low values 0.865 | locus YNL183C, strain NPR1, hits give low values 0.566 | locus YNL207W, strain RIO2, hits give low values 0.874 | locus YNL222W, strain SSU72, hits give low values 0.877 | locus YNL307C, strain MCK1 (second series), hits give low values 0.589 | locus YOL078W, strain AVO1, hits give low values 0.874 | locus YOL136C, strain PFK27, hits give low values 0.604 | locus YOR061W, strain CKA2, hits give low values 0.644 | locus YOR231W, strain MKK1, hits give low values 0.454 | locus YOR329C, strain SCD5, hits give low values 0.877 | locus YPL209C, strain IPL1, hits give low values 0.877 | locus YPL256C, strain CLN2, hits give low values 0.334 | locus YPR025C, strain CCL1, hits give low values 0.877 | locus YPR106W, strain ISR1, hits give low values 0.833 | locus YPR111W, strain DBF20, hits give low values 0.803 | strain NNK1, hits give low values 0.786 | strain TSCII, hits give low values 0.865
